According to PubChem BioAssay AID1159580 (chemical genetic matrix, 2015):
Hit rate of the full screen: of about 5,500 compounds, about 2,000 (36%) were called active. Not shown: some 18% with an inconclusive outcome. Cut-off read from the data, not from the text of the source: active = normalized growth mostly below about 0.91 (no sharp cut-off); inconclusive = no clear call, values can overlap the other calls; inactive = mostly above about 0.92. The list shows a part of the results.

Experiment: chemical genetic growth profiling, strain panel (AID 1159580);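 note: tested at 20 µM; growth read once vehicle control cultures reached saturation at 30 °C; 1 = growth at the plate median or of vehicle wells; lower values mean less growth of the strain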
Details: growth OD

Measured: normalized growth

CC(C)(C)NCC(O)COc1cccc2c1C[C@H](O)[C@H](O)C2 (stereo not given in full)
inactive: S. cerevisiae deletion strains, locus YJR075W, strain HOC1, hits give low values 1 | S. cerevisiae deletion strains, locus YKL009W, strain mrt4, hits give low values 0.972 | S. cerevisiae deletion strains, locus YKL068W, hits give low values 0.986 | S. cerevisiae deletion strains, locus YKL085W, strain MDH1 (second series), hits give low values 0.99 | S. cerevisiae deletion strains, locus YKL085W, strain MDH1, hits give low values 0.99 | S. cerevisiae deletion strains, locus YKL160W, strain elf1, hits give low values 1.01 | S. cerevisiae deletion strains, locus YKL190W, strain CNB1, hits give low values 0.993 | S. cerevisiae deletion strains, locus YKR001C, strain vps1, hits give low values 1 | S. cerevisiae deletion strains, locus YKR026C, strain gcn3, hits give low values 1.01 | S. cerevisiae deletion strains, locus YKR091W, strain srl3, hits give low values 0.993 | S. cerevisiae deletion strains, locus YLL001W, strain dnm1, hits give low values 1.01 | S. cerevisiae deletion strains, locus YLL026W, hits give low values 1.01 | S. cerevisiae deletion strains, locus YLL041C, strain sdh2, hits give low values 1 | S. cerevisiae deletion strains, locus YLR027C, strain aat2, hits give low values 1 | S. cerevisiae deletion strains, locus YLR039C, strain RIC1, hits give low values 0.973 | S. cerevisiae deletion strains, locus YLR058C, strain SHM2, hits give low values 0.997 | S. cerevisiae deletion strains, locus YLR102C, strain apc9, hits give low values 0.992 | S. cerevisiae deletion strains, locus YLR113W, strain HOG1, hits give low values 1.05 | S. cerevisiae deletion strains, locus YLR221C, strain rsa3, hits give low values 1 | S. cerevisiae deletion strains, locus YLR258W, strain gsy2, hits give low values 0.998 | S. cerevisiae deletion strains, locus YLR262C, strain YPT6 (second series), hits give low values 1.01 | S. cerevisiae deletion strains, locus YLR262C, strain YPT6, hits give low values 0.928 | S. cerevisiae deletion strains, locus YLR268W, strain sec22, hits give low values 0.994 | S. cerevisiae deletion strains, locus YLR320W, strain mms22, hits give low values 1.02 | S. cerevisiae deletion strains, locus YLR330W, strain CHS5, hits give low values 0.986 | S. cerevisiae deletion strains, locus YLR342W, strain FKS1 (second series), hits give low values 0.993 | S. cerevisiae deletion strains, locus YLR342W, strain FKS1, hits give low values 1.01 | S. cerevisiae deletion strains, locus YLR357W, strain rsc2, hits give low values 1.01 | S. cerevisiae deletion strains, locus YLR370C, strain arc18, hits give low values 1.02 | S. cerevisiae deletion strains, locus YLR371W, strain rom2, hits give low values 0.994 | S. cerevisiae deletion strains, locus YLR384C, strain iki3, hits give low values 1.02 | S. cerevisiae deletion strains, locus YLR418C, strain cdc73, hits give low values 0.946 | S. cerevisiae deletion strains, locus YML016C, strain PPZ1, hits give low values 1 | S. cerevisiae deletion strains, locus YML032C, strain rad52, hits give low values 0.999 | S. cerevisiae deletion strains, locus YML120C, strain ndi1, hits give low values 1.01 | S. cerevisiae deletion strains, locus YML124C, strain tub3, hits give low values 0.995 | S. cerevisiae deletion strains, locus YMR058W, strain fet3, hits give low values 1.01 | S. cerevisiae deletion strains, locus YMR078C, strain ctf18, hits give low values 0.982 | S. cerevisiae deletion strains, locus YMR125W, strain sto1, hits give low values 1.01 | S. cerevisiae deletion strains, locus YMR129W, hits give low values 1.01 | S. cerevisiae deletion strains, locus YMR205C, strain PFK2, hits give low values 1.02 | S. cerevisiae deletion strains, locus YMR223W, strain ubp8, hits give low values 0.964 | S. cerevisiae deletion strains, locus YMR231W, strain pep5, hits give low values 0.998 | S. cerevisiae deletion strains, locus YMR263W, strain SAP30, hits give low values 1.02 | S. cerevisiae deletion strains, locus YMR307W, strain GAS1, hits give low values 0.959 | S. cerevisiae deletion strains, locus YNL067W, strain RPL9B, hits give low values 1.02 | S. cerevisiae deletion strains, locus YNL071W, strain lat1, hits give low values 0.999 | S. cerevisiae deletion strains, locus YNL128W, strain TEP1, hits give low values 0.988 | S. cerevisiae deletion strains, locus YNL183C, strain NPR1, hits give low values 1 | S. cerevisiae deletion strains, locus YNL209W, strain ssb2, hits give low values 0.994 | S. cerevisiae deletion strains, locus YNL233W, strain BNI4, hits give low values 1.04 | S. cerevisiae deletion strains, locus YNL248C, strain rpa49, hits give low values 1.01 | S. cerevisiae deletion strains, locus YNL250W, strain rad50, hits give low values 0.972 | S. cerevisiae deletion strains, locus YNL271C, strain bni1, hits give low values 0.988 | S. cerevisiae deletion strains, locus YNL298W, strain CLA4, hits give low values 0.983 | S. cerevisiae deletion strains, locus YNL307C, strain MCK1, hits give low values 0.986 | S. cerevisiae deletion strains, locus YNL322C, strain KRE1 (second series), hits give low values 1.01 | S. cerevisiae deletion strains, locus YNL322C, strain KRE1, hits give low values 0.992 | S. cerevisiae deletion strains, locus YNR049C, strain mso1, hits give low values 1.01 | S. cerevisiae deletion strains, locus YNR052C, strain pop2, hits give low values 0.989 | S. cerevisiae deletion strains, locus YOL006C, strain TOP1, hits give low values 1.05 | S. cerevisiae deletion strains, locus YOL012C, strain htz1 1.13 | S. cerevisiae deletion strains, locus YOL147C, strain pex11, hits give low values 0.992 | S. cerevisiae deletion strains, locus YOR001W, strain rrp6, hits give low values 1 | S. cerevisiae deletion strains, locus YOR061W, strain CKA2, hits give low values 1 | S. cerevisiae deletion strains, locus YOR069W, strain VPS5, hits give low values 0.999 | S. cerevisiae deletion strains, locus YOR070C, strain gyp1, hits give low values 1 | S. cerevisiae deletion strains, locus YOR080W, strain dia2, hits give low values 1.01 | S. cerevisiae deletion strains, locus YOR083W, strain WHI5, hits give low values 1 | S. cerevisiae deletion strains, locus YOR106W, strain vam3, hits give low values 1.02 | S. cerevisiae deletion strains, locus YOR136W, strain idh2, hits give low values 0.994 | S. cerevisiae deletion strains, locus YOR144C, strain elg1, hits give low values 0.999 | S. cerevisiae deletion strains, locus YOR184W, strain ser1, hits give low values 0.974 | S. cerevisiae deletion strains, locus YOR231W, strain MKK1, hits give low values 1.06 | S. cerevisiae deletion strains, locus YOR265W, strain rbl2, hits give low values 1.01 | S. cerevisiae deletion strains, locus YOR270C, strain vph1, hits give low values 1.01 | S. cerevisiae deletion strains, locus YOR290C, strain snf2, hits give low values 1.01 | S. cerevisiae deletion strains, locus YOR316C, strain cot1, hits give low values 0.985 | S. cerevisiae deletion strains, locus YPL051W, strain arl3, hits give low values 1 | S. cerevisiae deletion strains, locus YPL078C, strain atp4, hits give low values 1 | S. cerevisiae deletion strains, locus YPL106C, strain sse1, hits give low values 1.01 | S. cerevisiae deletion strains, locus YPL240C, strain hsp82, hits give low values 0.997 | S. cerevisiae deletion strains, locus YPL241C, strain CIN2, hits give low values 0.987 | S. cerevisiae deletion strains, locus YPL256C, strain CLN2, hits give low values 1.02 | S. cerevisiae deletion strains, locus YPR119W, strain clb2, hits give low values 0.996 | S. cerevisiae deletion strains, locus YPR141C, strain kar3, hits give low values 0.994 | S. cerevisiae deletion strains, locus YPR163C, strain tif3, hits give low values 0.991 | S. cerevisiae deletion strains, locus YPR167C, strain met16, hits give low values 0.987 | S. cerevisiae deletion strains, strain wtn01, hits give low values 0.983 | S. cerevisiae strains, strain wild type, hits give low values 0.998
